Laboratory results published in PubChem BioAssay (Tox21).
Values joined by “and” are separate entries in the source; they are usually repeats but may differ in a detail not shown here. Identical values can stand only once. Records with an inconclusive call do not appear. Where a structure was tested more than once in an assay, its records may differ in their call. Active and inactive are the calls of the source. Unless noted, calls follow the shape of the dose curve; as a rule, active = well fitted curve in the direction sought with a large enough effect in the repeat runs; inconclusive = weak or mixed curves; inactive = no such curve, though single readings can be large; an effect the other way counts as inactive or inconclusive.

Key:
[1] = qHTS assay to identify small molecule agonists of H2AX (AID 1224845; active = well fitted activation curve with a large enough effect in the signal ratio in the repeat runs, not every such curve was filed as active; the % refers to the signal ratio; also: potency is read from the fitted curve at half-maximal effect)
Summary of the method: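 Phospho-H2AX Ser139 measured by HTRF (ex 320 nm; em 665 and 620 nm) after 24 hr antibody incubation. Compounds, 15 concentrations, 0.76% DMSO, were applied to CHO-K1 cells for 3hr at 37C before lysis.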

[2] = qHTS assay to identify small molecule antagonists of the estrogen related receptor (ERR) signaling pathway from Tox21 library (AID 1224848); also: nearly all actives have a fitted effect of over 50% in size; also: potency is read from the fitted curve at half-maximal effect
Summary of the method: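 ERR cell line, 2,000 cells/well. 6 h settle, then compound (DMSO) added; 18 h at 37 C; ONE-Glo luminescence after 30 min RT.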

[3] = qHTS assay to identify small molecule agonists of the estrogen related receptor (ERR) signaling pathway from Tox21 library (AID 1224849; calls by dose curve; also: nearly all actives have a fitted effect of over 15% in size); settings: ERR reporter cell line, ONE-Glo luciferase, 18 h
Summary of the method: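 Reporter cells (ERR, NTP source) treated with Tox21 10K compounds 18 h, 37 C. Readout: ONE-Glo luminescence, 30 min RT.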

[4] = qHTS RealTime-Glo MT Cell Viability Assay in HepG2 cells - 24 hour (AID 1224867); also: nearly all actives have a fitted effect of over 50% in size; also: potency is read from the fitted curve at half-maximal effect
Summary of the method: (§1)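 Tox21 10K library screened in qHTS format on HepG2 cells carrying RealTime-Glo reagents. Compounds were added after a 5 h preincubation, and the luminescent signal from continuous culture was measured repeatedly during 40 h treatment.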

[5] = A CellTox Green Cytotoxicity Assay to monitor cytotoxicity in HEK293 cells - 0 hour (AID 1224869); also: nearly all actives have a fitted effect of over 50% in size
Summary of the method: (§2)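 Homogeneous no-lysis format: HEK293 cell suspension mixed with CellTox Green reagent, seeded, incubated 5 h at 37 C/5% CO2, then dosed by pintool with compound in DMSO.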

[6] = A CellTox Green Cytotoxicity Assay to monitor cytotoxicity in HEK293 cells - 40 hour (AID 1224871); also: nearly all actives have a fitted effect of over 45% in size; also: potency is read from the fitted curve at half-maximal effect
Summary of the method: as §2

[7] = qHTS RealTime-Glo MT Cell Viability Assay in HepG2 cells - 8 hour (AID 1224873); also: nearly all actives have a fitted effect of over 55% in size; also: potency is read from the fitted curve at half-maximal effect
Summary of the method: (§3)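 Real-time viability: cells seeded at 600 per well together with NanoLuc and cell-permeant prosubstrate, compounds added after 5 h incubation. Luminescence tracked at 0, 8, 16, 24, 32 and 40 h of exposure.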

[8] = A CellTox Green Cytotoxicity Assay to monitor cytotoxicity in HEK293 cells - 24 hour (AID 1224875); also: nearly all actives have a fitted effect of over 45% in size; also: potency is read from the fitted curve at half-maximal effect
Summary of the method: as §2

[9] = A CellTox Green Cytotoxicity Assay to monitor cytotoxicity in HepG2 cells - 16 hour (AID 1224876); also: nearly all actives have a fitted effect of over 45% in size; also: potency is read from the fitted curve at half-maximal effect
Summary of the method: (§4)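 Fluorescent DNA-binding dye, 600 HepG2 cells/well, 5 h preincubation then compound in DMSO; same plates read at 0–40 h, 37 C.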

[10] = qHTS assay to identify small molecule agonists of H2AX - cell viability counter screen (AID 1224847; calls by dose curve; also: nearly all actives have a fitted effect of over 30% in size; also: potency is read from the fitted curve at half-maximal effect)
Summary of the method: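 CHO-K1 wt, 1000 cells/well, o/n 37C; cpds 15 conc, 3 h 37C, 0.76% DMSO; CellTiter-Glo, 30 min RT, luminescence.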

[11] = qHTS RealTime-Glo MT Cell Viability Assay in HEK293 cells - 32 hour (AID 1224868); also: nearly all actives have a fitted effect of over 50% in size; also: potency is read from the fitted curve at half-maximal effect
Summary of the method: (§5)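 Luminescence generated by NanoLuc from substrate produced by living HEK293 cells served as the viability signal. Each value reflects the reading at its stated time point during continuous 40 h compound exposure at 37 C.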

[12] = qHTS RealTime-Glo MT Cell Viability Assay in HepG2 cells - 32 hour (AID 1224877); also: nearly all actives have a fitted effect of over 55% in size; also: potency is read from the fitted curve at half-maximal effect
Summary of the method: as §1

[13] = A CellTox Green Cytotoxicity Assay to monitor cytotoxicity in HepG2 cells - 24 hour (AID 1224878); also: nearly all actives have a fitted effect of over 45% in size; also: potency is read from the fitted curve at half-maximal effect
Summary of the method: as §4

[14] = A CellTox Green Cytotoxicity Assay to monitor cytotoxicity in HepG2 cells - 40 hour (AID 1224879); also: nearly all actives have a fitted effect of over 40% in size; also: potency is read from the fitted curve at half-maximal effect
Summary of the method: as §4

[15] = A CellTox Green Cytotoxicity Assay to monitor cytotoxicity in HEK293 cells - 32 hour (AID 1224881); also: nearly all actives have a fitted effect of over 40% in size; also: potency is read from the fitted curve at half-maximal effect
Summary of the method: as §2

[16] = qHTS RealTime-Glo MT Cell Viability Assay in HepG2 cells - 40 hour (AID 1224870); also: nearly all actives have a fitted effect of over 50% in size; also: potency is read from the fitted curve at half-maximal effect
Summary of the method: as §3

[17] = qHTS RealTime-Glo MT Cell Viability Assay in HEK293 cells - 16 hour (AID 1224872); also: nearly all actives have a fitted effect of over 50% in size; also: potency is read from the fitted curve at half-maximal effect
Summary of the method: as §5

[18] = qHTS RealTime-Glo MT Cell Viability Assay in HEK293 cells - 40 hour (AID 1224874); settings: RealTime-Glo luminescence; max response: stronger effect = lower value; also: nearly all actives have a fitted effect of over 50% in size; also: potency is read from the fitted curve at half-maximal effect
Summary of the method: (§6)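 Measured as luminescence from the same continuously cultured HEK293 wells at successive time points (0, 8, 16, 24, 32, 40 h) after compound addition. Reagent present from seeding; dosing at 5 h; incubation 37 C.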

[19] = qHTS RealTime-Glo MT Cell Viability Assay in HEK293 cells - 0 hour (AID 1224880)
Summary of the method: as §6

[20] = qHTS assay to identify small molecule agonists of the hypoxia (HIF-1) signaling pathway (AID 1224846; active = well fitted activation curve with a large enough effect in the signal ratio in the repeat runs, not every such curve was filed as active; the % refers to the signal ratio)
Summary of the method: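 In ME-180 cells bearing an HRE-bla construct, 17 h treatment with DMSO-dissolved compounds at 37C was followed by CCF4-AM loading to quantify reporter induction.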

[21] = at 92.4 µM (top of the series) unless noted
% is scaled to controls: 0 for no effect and ±100 for the full control effect.

CCC(C)c1cc([N+](=O)[O-])cc([N+](=O)[O-])c1OC(=O)OC(C)C (centres undefined)
inactive: Potency [1] | activity change, positive = activation [3, 21] -53.4% | Potency [5] | Potency [6] | Potency [8] | Potency [9]
active: Potency [2] 19.3 µM | Potency [4] 54.9 µM | Potency [7] 43.6 µM

C[C@H]1O[C@@H](O[C@H]2[C@@H](O)C[C@H](O[C@H]3[C@@H](O)C[C@H](O[C@H]4CC[C@@]5(C)[C@H](CC[C@@H]6[C@@H]5C[C@@H](O)[C@]5(C)[C@@H](C7=CC(=O)OC7)CC[C@]65O)C4)O[C@@H]3C)O[C@@H]2C)C[C@H](O)[C@@H]1O
inactive: Potency [1] | Potency [10] | Potency [2] | activity change, positive = activation ([3]; at 92.4 µM (top of the series)) -71.3% | Potency [4] | Potency [5] | Potency [6] | Potency [7] | Potency [8] | Potency [9] | Potency [12] | Potency [13] | Potency [14] | Potency [15]
active: activity change, positive = activation ([3]; at 42.5 µM (top of the series)) -72.5% | Potency [11] 61.7 nM and 54.3 nM

Oc1c(Br)cc(Br)c2cccnc12
inactive: Potency [10] | activity change, positive = activation [3, 21] -61.3% [at 42.5 µM] | Potency [4] | Potency [5] | Potency [16] | Potency [17] | Potency [8] | Potency [9] | Potency [12] | Potency [13] | Potency [14] | Potency [15]
active: Potency [1] 55.2 µM | Potency [2] 18.8 µM | Potency [18] 19 µM

O=C(Nc1ccc(Cl)c(Cl)c1)c1cc(Cl)cc(Cl)c1O
active: Potency [10] 10.1 µM | Potency [2] 1.09 µM | Potency [11] 4.9 µM | Potency [16] 12.3 µM | Potency [6] 49 µM | Potency [18] 4.9 µM | Potency [13] 9.77 µM | Potency [14] 8.71 µM
inactive: Potency [1] | activity change, positive = activation [3, 21] -15.1% | Potency [5] | Potency [7] | Potency [9] | Potency [19]

CC(C)c1ccc(O)c(C(C)C)c1
inactive: Potency [1] | Potency [2] | activity change, positive = activation [3, 21] -4.92% | Potency [4] | Potency [5] | Potency [16] | Potency [17] | max response [18] -12.3% | Potency [12] | Potency [19]
active: Potency [10] 89.8 µM | Potency [6] 21.9 µM | Potency [8] 21.9 µM | Potency [9] 43.6 µM | Potency [13] 27.5 µM | Potency [14] 27.5 µM | Potency [15] 21.9 µM

CC1=C(/C=C/C(C)=C/C=C/C(C)=C/C(=O)Nc2ccc(O)cc2)C(C)(C)CCC1
inactive: Potency [1] | activity change, positive = activation ([3]; at 42.5 µM (top of the series)) -57.7% | activity change, positive = activation ([3]; at 92.4 µM (top of the series)) -54.4% | Potency [5] | Potency [6] | Potency [8] | Potency [9] | Potency [19] | Potency [15]
inactive and 26.8 µM (active): Potency [4] | Potency [12]
inactive and 23.9 µM (active): Potency [7]
active: Potency [10] 103 µM | Potency [2] 14 µM and 11.9 µM | Potency [11] 1 µM and 425 nM | Potency [17] 796 nM and 477 nM | Potency [18] 893 nM and 425 nM | Potency [14] 50.2 µM and 23.9 µM

CCCN(CCc1cccs1)[C@H]1CCc2c(O)cccc2C1
inactive: Potency [1] | activity change, positive = activation [3, 21] -19.8% [at 42.5 µM] | Potency [4] | Potency [5] | Potency [12] | Potency [19]
active: Potency [11] 19 µM | Potency [6] 23.9 µM | Potency [17] 15.1 µM | Potency [18] 21.3 µM | Potency [14] 23.9 µM

NC(=O)c1nc(-c2cccc(-c3cc(F)ccc3OCC(F)(F)C(F)(F)F)c2)n[nH]1
active: Potency [10] 101 µM | Potency [2] 17.2 µM | Potency [9] 49 µM | Potency [13] 43.6 µM | Potency [14] 43.6 µM
inactive: Potency [1] | activity change, positive = activation [3, 21] -59.7% | Potency [4] | Potency [5] | Potency [16] | Potency [8] | Potency [12] | Potency [19]

CC(C)N=C(N)/N=C(\N)Nc1ccc(Cl)cc1
inactive: Potency [1] | activity change, positive = activation [3, 21] -24.8% [at 42.5 µM] | Potency [4] | Potency [5] | Potency [6] | Potency [7] | Potency [8] | Potency [12] | Potency [15]
active: Potency [11] 26.8 µM | Potency [13] 26.8 µM | Potency [14] 26.8 µM

Oc1ccc(-c2ccccc2)c(Cl)c1
active: Potency [10] 89.8 µM | Potency [11] 24.5 µM | Potency [17] 24.5 µM | Potency [18] 21.9 µM | Potency [9] 49 µM | Potency [13] 49 µM | Potency [14] 49 µM
inactive: Potency [1] | Potency [4] | Potency [5] | Potency [16] | Potency [7] | Potency [12] | Potency [19]

C=CC(=O)OCCN(CC)CC
inactive: Potency [1] | Potency [10] | Potency [4] | Potency [11] | Potency [5] | Potency [16] | Potency [6] | Potency [17] | Potency [7] | max response [18] 3.34% | Potency [8] | Potency [9] | Potency [12] | Potency [13] | Potency [14] | Potency [19] | Potency [15]

Nc1ncnc2c1ncn2[C@@H]1O[C@H](COP(=O)(O)O)[C@@H](O)[C@H]1O
inactive: Potency [1] | Potency [10] | Potency [11] | Potency [5] | Potency [16] | Potency [6] | Potency [17] | max response [18] 3.96% | Potency [8] | Potency [9] | Potency [12] | Potency [13] | Potency [14] | Potency [19] | Potency [15]

CCN(CC)CCCN(c1ccccc1)C1Cc2ccccc2C1
active: Potency [13] 23.9 µM | Potency [14] 23.9 µM
inactive: Potency [1] | outcome [20] | Potency [4] | Potency [5] | Potency [17] | Potency [8] | Potency [12] | Potency [15]

C1CC(COCC2CO2)CCC1COCC1CO1 (centres undefined)
inactive: Potency [1] | Potency [10] | activity change, positive = activation [3, 21] -24.4% | Potency [4] | Potency [11] | Potency [5] | Potency [16] | Potency [6] | Potency [17] | Potency [7] | Potency [8] | Potency [9] | Potency [12] | Potency [13] | Potency [15]

COc1cc(C(=O)NS(=O)(=O)c2ccccc2C)ccc1Cc1cn(C)c2ccc(NC(=O)OC3CCCC3)cc12
inactive: Potency [1] | Potency [2] | activity change, positive = activation [3, 21] -10.9% [at 42.5 µM] | Potency [4] | Potency [11] | Potency [5] | Potency [16] | Potency [6] | Potency [17] | Potency [7] | max response [18] -0.13% | Potency [8] | Potency [9] | Potency [12] | Potency [13] | Potency [14] | Potency [19] | Potency [15]
